Source: PubChem BioAssay (National Center for Advancing Translational Sciences (NCATS))
Hits are enriched below; roughly 11% of the tested compounds scored in any of these assays.
HP1b chromo inh: HTS for Inhibitors of HP1-beta Chromodomain Interactions with Methylated Histone Tails; AlphaScreen HP1-beta / biotin-H3K9me3 peptide binding; 390,000 compounds, 0.56% hits; AID 540317, 2011; Chromobox protein homolog 1 (Homo sapiens), P83916; Potency, µM (doses to about 114 µM), for inactives: top-dose activity change, negative = inhibition, actives largely listed as inhibitors; further: nearly all actives have a fitted effect of over 70% in size
Target sequence (P83916 whole entry, looked up): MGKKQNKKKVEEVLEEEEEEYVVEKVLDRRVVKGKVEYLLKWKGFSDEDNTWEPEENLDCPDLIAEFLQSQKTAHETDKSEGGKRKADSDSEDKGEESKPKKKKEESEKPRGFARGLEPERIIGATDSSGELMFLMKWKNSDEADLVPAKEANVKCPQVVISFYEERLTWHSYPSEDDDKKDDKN
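HP1-beta protein (50 nM final) preincubated 30 min at room temperature with biotinylated H3(1-18)K9me3 peptide (50 nM) in PBS pH 7.4, 0.01% Tween-20, then compound added for 30 min. AlphaScreen streptavidin donor/nickel chelate acceptor beads (10 ug/mL final), 30 min dark, luminescence read.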
L3MBTL1 inh: qHTS Assay for the Inhibitors of L3MBTL1; Lethal(3)malignant brain tumor-like protein 1 (Homo sapiens), Q9Y468; Potency, µM (doses to about 57.1 µM), inactives show at the top dose activity, negative = inhibition, hits mostly inhibitors; AlphaScreen L3MBTL1–H3K9me1 peptide binding; 230,000 compounds, 0.66% hits; further: on the % scale 0 is the no-effect control and ±100 the full control effect; nearly all actives have a fitted effect of over 60% in size
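AlphaScreen proximity signal between nickel-chelate acceptor and streptavidin donor beads (final 10 ug/mL) reports binding of 50 nM L3MBTL1 to 75 nM biotin-H3 K9me1 peptide; complex incubated with compounds 30 min at room temperature; cefsulodin titration as control.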
G9a block: qHTS Assay for Inhibitors of Histone Lysine Methyltransferase G9a. 350,000 compounds, 8.8% hits. Potency, µM (series often up to 102 µM), without a hit: top-dose activity, negative = inhibition, hits mostly inhibitors. G9a H3K9 monomethylation, AlphaScreen, 2 h. Histone-lysine N-methyltransferase EHMT2 (Homo sapiens), Q96KQ7; further: on the % scale 0 is the no-effect control and ±100 the full control effect; nearly all actives have a fitted effect of over 75% in size
Target sequence (Q96KQ7 913-1193 limits assumed): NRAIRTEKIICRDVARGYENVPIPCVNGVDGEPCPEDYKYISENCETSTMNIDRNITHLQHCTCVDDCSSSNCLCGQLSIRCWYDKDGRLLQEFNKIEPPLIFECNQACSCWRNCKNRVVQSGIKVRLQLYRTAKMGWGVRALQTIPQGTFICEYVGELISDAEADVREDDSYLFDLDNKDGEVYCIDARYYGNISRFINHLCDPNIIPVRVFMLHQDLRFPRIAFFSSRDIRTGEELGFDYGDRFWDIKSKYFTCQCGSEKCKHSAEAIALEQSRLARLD
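Quantitative HTS format: methyltransferase activity on a biotin-tagged H3K9 peptide is measured by AlphaScreen, using a rabbit anti-monomethyl-H3K9 antibody with streptavidin donor and anti-IgG acceptor beads. Final levels are 20 nM enzyme, 500 nM peptide, 20 uM SAM; 2 h RT.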
BAZ2B block: qHTS Assay for Inhibitors of BAZ2B | Bromodomain adjacent to zinc finger domain protein 2B (Homo sapiens), Q9UIF8 | AlphaScreen BAZ2B-H3K14Ac peptide displacement | Potency, µM (highest dose often 114 µM), without a hit: top-dose activity change, negative = inhibition, usual class: inhibitors | 360,000 compounds, 4.4% hits | AID 504333, 2011; further: on the % scale 0 is the no-effect control and ±100 the full control effect; nearly all actives have a fitted effect of over 60% in size
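Inhibition is scored as reduced AlphaScreen emission. The BAZ2B/b-H3(5-23)K14Ac complex (50 nM each) in PBS pH 7.4, 0.01% Tween-20 meets compound (up to 110 uM) for 30 min at RT before bead addition.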
JMJD2A Tudor inh: qHTS Assay for Inhibitors of JMJD2A-Tudor Domain; AlphaScreen JMJD2A-Tudor / H3K4me3 peptide binding; Lysine-specific demethylase 4A (Homo sapiens), O75164; Potency, µM (top dose mostly 114 µM), for the others: at the top dose activity change, negative = inhibition, actives largely listed as inhibitors; 390,000 compounds, 4.4% hits; AID 504339, 2011; further: on the % scale 0 is the no-effect control and ±100 the full control effect; nearly all actives have a fitted effect of over 50% in size
* = called active by the depositor; ? = inconclusive; . = not tested or not shown; ! = not confirmed by another sample; [ ] = another dose, or the depositor's remark. The call rests on the fitted dose curve; in most records, active means well fitted inhibition curve with a large enough effect; inconclusive means small, poorly fitted or top-dose-only effect; inactive means no such curve, though single readings can be large or run the other way. Potency means the concentration at half of the fitted maximal effect.

SMILES	HP1b chromo inh	L3MBTL1 inh	G9a block	BAZ2B block	JMJD2A Tudor inh
Cc1cccc(CNc2ncncc2-c2ccc(C(=O)N(C)C)cc2)c1	.	.	46%[0.501 µM]	.	.
CC(C)(C)c1ccc(C(=O)NCCOc2ccccc2)cc1	24%	-4%	.	?	-14%
Cc1ccc(NC(=O)N2CCC(=O)N2)cc1	1%	9%	?	-37%	32µM*
Cc1c(Cl)ccc2sc(NC(=O)c3ccco3)nc12	35%	49%	.	38%	-6%
COC(=O)COc1cc(C)cc2oc(=O)c(CC(=O)OC)c(C)c12	12%	1%	9%[59 µM]	-4%	-8%
Cc1ccc(C(=O)N2CCCCC2)cc1S(=O)(=O)N1CCOCC1	10%	.	.	6%	-18%
c1ccc(-c2cccc(-c3ccccn3)n2)nc1	31%	?	-11%	18µM*	20µM*
Cc1cccc(NC(=O)N2CCCC(CNC(=O)c3ccccc3Cl)C2)c1C (stereo not drawn)	39%	.	38%[59 µM]	-3%	-1%
Fc1ccc(Br)cc1C1C=C(c2ccc(Br)cc2)Nc2ncnn21 (stereo not drawn)	28%	.	23%[12.7 µM]	-7%	-28%
COCCSc1ccccc1C(=O)Nc1nnc(C)s1	15%	7%	?	12%	-3%
O=[N+]([O-])c1ccc(-c2ccc(/C=N/Nc3nc(NCc4ccccc4)nc(N4CCOCC4)n3)o2)cc1	-1%	-22%	25µM*	?	-32%
CCOc1ccc(C(=O)N2CCN(c3ncccn3)CC2)cc1	20%	.	.	.	-17%
Cc1cccc(-c2c3c(=O)n(C)c(=O)n(C)c3cn2-c2ccccc2O)c1	30%	-9%	?	-15%	-18%
COc1cc(-c2nc(Cn3nnc(C(=O)Nc4ccc(C)cc4C)c3C)c(C)o2)cc(OC)c1OC	10%	.	-15%[59 µM]	-5%	-7%
CCN1CCc2nc(N)oc2CC1	47%	-19%	24µM*	6%	-8%
c1ccc(Cc2nnc3sc(C4COc5ccccc5O4)nn23)cc1 (stereo not drawn)	-33%	-12%	10µM*	4%	-23%
CCCN1C(=O)C(Cc2nc3ccccc3c(=O)n2CC)c2ccccc21 (stereo not drawn)	24%	.	-4%[59 µM]	-13%	-17%
COc1ccccc1OCCn1c(SCC(=O)O)nc2ccccc21	15%	?	40µM*	?	-46%
CCOc1ccc(-c2cc3c(=O)n(Cc4nc(-c5ccc(OCC)c(OC)c5)oc4C)ccn3n2)cc1Cl	0%	.	5%[59 µM]	5%	-20%
CCN1C(=O)NC(c2ccccc2)C1=O (stereo not drawn)	26%	4%	-46%[59 µM]	10%	-21%
Cc1cc(C(=O)Nc2ccc(Nc3ccccc3)cc2)ccc1[N+](=O)[O-]	22µM*	-3%[2.29 µM]	8%[0.501 µM]	-25%	10µM*
COc1cccc2sc3cc(C#Cc4ccccn4)ccc3c(=O)c12	-7%	-2%	.	.	28µM*
C=CCNc1sc(C(=O)c2cccs2)c(N)c1C#N	19%	6%[11.4 µM]	13µM*	-1%	-22%
Cn1cc(P(=S)(N2CCOCC2)N2CCOCC2)cc1P(=O)(N1CCOCC1)N1CCOCC1	?	5%	10µM*	-3%	?
Cc1ccc(S(=O)(=O)c2[nH]c(-c3ccccc3)nc2SC(C)C(=O)O)cc1 (stereo not drawn)	22%	.	-11%[59 µM]	-20%	-16%
SMILES	HP1b chromo inh	L3MBTL1 inh	G9a block	BAZ2B block	JMJD2A Tudor inh
C=C1CC[C@H](O)C/C1=C/C=C1\CCC[C@]2(C)C([C@H](C)CC[C@@H](O)C(C)(C)O)CC[C@@H]12 (stereo partly drawn)	.	.	27%[59 µM]	.	.
CN=c1scc(-c2ccc(F)cc2)n1/N=C/c1ccc(O)c(O)c1	40µM*	.	4.5µM*	10µM*	32µM*
O=C(Cc1ccccn1)c1ccc(Cl)cc1	67%	8%	-6%[2.33 µM]	-7%	11%
CCC(=O)NC(c1ccc(OC)c(OC)c1)c1cc(Cl)c2cccnc2c1O (stereo not drawn)	41%	16%	.	40µM*	-24%
CC1CCC2C(=O)N(c3ccc(C(=O)Oc4cccc5cccnc45)cc3)C(=O)C2C1 (stereo not drawn)	5%	?	?	50µM*	56µM*
CSc1ccccc1OCc1cc(C(=O)N(C)Cc2nonc2C)no1	23%	.	14%	-1%	-5%
Cc1ccc(C)c(N2CCN(CCCNC(=O)CCC(=O)N3CCOc4ccc(Cl)cc43)CC2)c1	.	.	-7%	?	.
Cc1ccc(C(=O)NCC(=O)OCc2cc(=O)n3c(C)csc3n2)cc1	-5%	.	7%[59 µM]	-7%	-11%
CC(=O)Nc1ccc(NC(=O)C(Sc2ccccc2)c2ccccc2)cc1 (stereo not drawn)	12%	5%	-11%[12.7 µM]	-1%	-10%
Cc1cccc(N=Nc2c(C)c(C#N)c(O)[nH]c2=O)c1	3%	-5%	50µM*	-33%	-34%
O=C(/C=C/c1cccnc1)c1cccc(O)c1	67%	.	35µM*	-24%	?
Cc1ccc(-n2c(=O)c3c4c(sc3n(CC(=O)c3ccc(Cl)cc3)c2=O)CCC4)cc1C	8%	.	13%[59 µM]	3%	-19%
CC(C)N(Cc1ccccc1)C(=S)Nc1cccnc1	13%	8%	17%[59 µM]	-7%	-8%
CCOC(=O)c1cccc(NC(=O)CCC(=O)N2CC(C)Oc3ccc(C)cc32)c1 (stereo not drawn)	9%	.	-2%[59 µM]	-10%	-27%
CC(/C=C/c1ccco1)=N/NC(=O)c1ccc(C)nc1	9%	.	-20%	-16%	-23%
COc1cccc(OC)c1OCCCN1CCC(Cc2ccccc2)CC1	?	.	25µM*	-35%	20µM*
c1ccc(CSc2ccc(-c3ccco3)nn2)cc1	30%	-8%	25µM*	-4%	-8%
COc1ccc(C2(C(=O)O)CCCC2)cc1	22%	.	-23%[12.7 µM]	-7%	-29%
C=CCN1CCN(C(c2cc(OC)ccc2OC)c2nnnn2CC2CCCO2)CC1 (stereo not drawn)	9%	11%	13µM*	.	-14%[11.4 µM]
CCOC(=O)c1cnc2nc(C)nn2c1N	29%	-2%	28µM*	-34%	-8%
COc1cc(C(=S)N(C)C)ccc1O	?	2%	6.3µM*	-2%	-18%[11.4 µM]
CCCC(C(=O)NC1CCCC1)N(C(=O)Cn1nnc(-c2ccc(C)o2)n1)C1CCCC1 (stereo not drawn)	12%	-12%	11µM*	-3%	-31%
COc1ccc(-c2cn3c4c(sc3n2)CCCC4)cc1	28%	.	50µM*	?	12%
CSc1ccc(C(=O)C2CCCN(Cc3cccn3-c3cccnc3)C2)cc1 (stereo not drawn)	?	-10%	?	?	45µM*
O=C(c1cccc(S(=O)(=O)N2CCc3ccccc32)c1)N1CCN(c2ccccc2)CC1	-9%	-9%	22µM*	4%	-33%
O=C(CCCCl)Nc1c2c(nn1-c1ccccc1)CSC2	31%	.	2%	-17%[57.1 µM]	-7%
COc1ccc(-c2csc(N(CCCN3CCOCC3)C(=O)CCl)n2)cc1	18%	2%	35µM*	?	?
COc1ccc(C=NNc2nc3ccccc3s2)cc1	-22%	.	.	.	-24%
